# Bioassay records from PubChem BioAssay.
# IL-2 act: qHTS of IL-2 Activators | AID 652025, 2013 | 360,000 tested, 0.065% active | IL-2 activation reporter assay, cell-based qHTS; stimulated with anti-CD3/CD4/CD28 beads; in transgenic mouse T cells | activation, % (series mostly up to about 46 µM); in the data active = activation above about 50%; inconclusive = mostly about 30% to 49%
#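 Quantitative HTS in unstimulated transgenic mouse T cells, with memory T cells as non-tolerant control and PMA/ionomycin as tolerance-bypass control. Compound pretreatment lasted 60 minutes before 18 h bead stimulation; EGFP/DsRed fluorescence read.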
# miR-21 act: qHTS Assay for Modulators of miRNAs and/orActivators of miR-21 | HeLa miR-21 FLuc reporter, luciferase, 48 h | Potency, µM (top dose mostly 38.3 µM), most hits filed as activators | 340,000 tested, under 10 active | AID 2288, 2010;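 note: miR-21 action dims this reporter so a rising signal means less miR-21 action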
#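 Using DMEM plus 10% FBS, HeLa miR-21-FLuc cells are incubated with test compounds (final up to about 40uM) for 48 hours; firefly luciferase signal is then imaged following reagent-mediated lysis.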
# Nrf2 ARE act: qHTS of Nrf2 Activators; AREc32 ARE-luciferase reporter (MCF7-derived line), luminescence, 24 h; Potency, µM (doses to about 46.1 µM), actives largely listed as activators; 410,000 tested, 0.31% active; AID 624171, 2012; note: nearly all actives have a fitted effect of over 65% in size
#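 AREc32 cells carrying an ARE-driven firefly luciferase reporter were seeded at 1000 cells/well in OPTI-MEM with 5% FBS, then exposed to compound for 24 hr at 37 deg C. Luminescence was read with Steady-Glo after 30 min at RT.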
# ClpP mod: qHTS Assay for Activators of ClpP | ATP-dependent Clp protease proteolytic subunit (Bacillus subtilis (strain 168)), P80244 | purified B. subtilis ClpP, FRET peptide cleavage, 20 min | Potency, µM (series often up to 57.5 µM) | 340,000 tested, 1.9% active | AID 651965, 2013; active = well fitted falling curve with a large enough effect; inconclusive = small, poorly fitted or top-dose-only effect; inactive = no such curve, though single readings can be large or run the other way; note: the source files actives as falling curves though it sought activators and does not explain the sign; nearly all actives have a fitted effect of over 65% in size
# Target sequence (P80244 whole entry, looked up): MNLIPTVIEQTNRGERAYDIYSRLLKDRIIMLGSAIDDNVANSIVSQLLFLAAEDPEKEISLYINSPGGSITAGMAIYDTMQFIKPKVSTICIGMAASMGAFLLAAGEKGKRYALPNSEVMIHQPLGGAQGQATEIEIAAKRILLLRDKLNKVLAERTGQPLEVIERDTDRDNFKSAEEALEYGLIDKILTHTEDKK
#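 Buffer: 100 mM Tris/HCl pH8, 100 mM KCl, 0.05% low protease BSA, 2.5% glycerol, 0.01% Tween-20. ClpP 10 microg/mL final; 20 min RT; delta FRET normalized to ADEP and DMSO controls.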
# A549 tox: Nrf2 qHTS screen for inhibitors: counterscreen for cytotoxicity. Potency, µM (series often up to 46 µM), usual class: inhibitors. AID 504648, 2011. A549 ARE-Fluc cells, CellTiter-Fluor viability, 18-24 h. 390,000 tested, 0.16% active
#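 A549 ARE-Fluc cells in 5% FBS OPTI-MEM, 5000 cells/well, rested 2 h then exposed to compounds in concentration-response for 18-24 h at 37 °C. Viability by CellTiter-Fluor fluorescence (Ex 405/Em 525) after 30 min; luciferase luminescence (BugLite, 15 min, RT) read afterwards.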
# Nrf2 block: Nrf2 qHTS screen for inhibitors | A549 ARE-Fluc reporter, luciferase luminescence, 18-24 h | Potency, µM (series often up to 46 µM), most hits filed as inhibitors | 360,000 tested, 2.1% active; note: nearly all actives have a fitted effect of over 60% in size
#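 Reporter: ARE-Fluc in A549. Exposure: 18-24 h, 37 °C, 5% CO2, 5% FBS OPTI-MEM. Readouts: fluorescent cytotoxicity (CellTiter-Fluor), then luminescent Nrf2 signal after BugLite.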
# Numbers stand for hits; i = inactive; ? = inconclusive; nt = not tested or not shown. Compounds with a hit are over-represented: about 3.7% of the library has one in this group of screens. Unless noted, calls come from the whole dose curve; as a rule, active = well fitted curve in the direction sought with a large enough effect; inconclusive = small, poorly fitted or top-dose-only effect, or another doubt; inactive = no such curve, though single readings can be large; an effect the other way counts as inactive or inconclusive.
SMILES,IL-2 act,miR-21 act,Nrf2 ARE act,ClpP mod,A549 tox,Nrf2 block
Cc1nn(C)c(C(=O)Nc2ccc(S(=O)(=O)NC34CC5CC(CC(C5)C3)C4)cc2)c1Br,i,i,i,i,?,15µM
CC(=O)Nc1nonc1-c1nnc(SCC(=O)Nc2ccc(C)cc2)n1-c1ccccc1,nt,i,i,i,i,i
CCOc1ccc(NC(=O)CC2C(=O)N(c3ccccc3)C(=O)N2Cc2ccco2)cc1 (centres undefined),i,i,i,25µM,i,i
COc1cccc(-c2nnc(-c3ccc4ccccc4c3)o2)c1,i,nt,i,14µM,i,?
CCCn1c2ccccc2c2cnn(CC(=O)NCc3cc(OC)ccc3OC)c(=O)c21,nt,i,i,i,i,i
CCC(C)NC(=O)c1c(N)n(/N=C/c2cccnc2)c2nc3ccccc3nc12 (centres undefined),i,i,i,25µM,i,?
COc1ccc(-c2nn(C)c3sc(C(=O)NCc4ccco4)cc23)cc1OC,i,i,i,i,i,i
Cc1cc(NC(=O)CSc2nc3c(sc4ccccc43)c(=O)n2CCc2ccccc2)n[nH]1,i,i,i,i,i,i
Cc1ccccc1C(=O)Nc1cc2c(cc1N1CCCCC1)n(C)c(=O)n2C,nt,i,i,i,i,i
O=C(c1ccc(Cl)cc1)C1CCCN(Cc2cccn2-c2cccnc2)C1 (centres undefined),i,i,i,nt,i,i
COc1ccc(C2Nc3ccccc3C(=O)N2Cc2ccccc2Cl)cc1COc1ccc(NC(C)=O)cc1 (centres undefined),nt,nt,nt,nt,i,i
COc1ccc(C(=O)/C=C/c2cc(OC)c(O)c(OC)c2)c(F)c1,i,?,16µM,i,i,i
CCOC(=O)N1CCc2c(sc3c2C(=O)NC(c2ccccc2)N3)C1 (centres undefined),i,i,?,28µM,i,nt
CCOC(=O)CSC1=Nc2ccccc2C2=NC(CCC(=O)NCc3ccccc3)C(=O)N12 (centres undefined),nt,i,i,i,i,nt
Nc1c(-c2nc(-c3cccs3)no2)nnn1-c1ccccc1Cl,nt,i,i,i,i,?
CCOc1ccc(NC(=O)CC2C(=O)N(c3ccccc3)C(=O)N2CCc2ccc(OC)cc2)cc1 (centres undefined),nt,i,i,i,i,i
CN1CCc2c(sc3c2C(=O)NC(c2cn(Cc4ccccc4)c4ccccc24)N3)C1 (centres undefined),i,i,i,16µM,i,i
COc1ccccc1C(=O)Nc1ccc(S(=O)(=O)N2CCCCC2c2cccnc2)cc1 (centres undefined),i,i,i,i,i,16µM
FC(F)(F)c1nc2ccccc2n2c(-c3ccc(Cl)cc3)nnc12,i,i,i,13µM,5.8µM,nt
O=C(Nc1ccccc1)c1nc[nH]c1C(=O)O,nt,i,i,i,i,i
COc1ccc(C)cc1NC(=O)N(Cc1ccc(C)o1)C1CCN(C(C)=O)CC1,nt,i,i,i,i,i
COc1cccc(/C=C/C(=O)c2c(O)cc(C)oc2=O)c1O,i,i,?,i,i,i
CCOC(=O)Cc1csc(/N=C/c2c(O)n(-c3ccccc3C(F)(F)F)c(=O)c3ccccc23)n1,i,i,i,i,i,13µM
Cc1ccc2c(c1)N(C(=O)N1CCC(C(=O)NCc3cccs3)CC1)CC(C)O2 (centres undefined),nt,i,i,i,i,i
Cc1cnc(NC(=O)c2nn(C)cc2[N+](=O)[O-])s1,i,i,i,nt,i,?
SMILES,IL-2 act,miR-21 act,Nrf2 ARE act,ClpP mod,A549 tox,Nrf2 block
Cc1c2cnn(-c3ccccc3)c(=O)c2c(C)n1CC(=O)N1CCN(c2ccc(F)cc2)CC1,nt,i,i,i,i,?
COc1cc(OC)c(OC)cc1/C=C/c1nccc2ccccc12,nt,nt,nt,i,nt,nt
CCOc1cc2[nH]c(=O)n(CCCCC(=O)N3CCN(c4ccccc4)CC3)c(=O)c2cc1OCC,nt,i,i,i,i,nt
CO[C@@]12[C@@H]3N[C@@H]3CN1C1=C(C(=O)C(N)=C(C)C1=O)[C@@H]2COC(N)=O,i,nt,i,i,?,10µM
Cc1c(Cl)cccc1NC(=O)N1CCC(CN2CCOCC2)CC1,nt,i,i,i,i,i
O=C(Nc1ccc2oc(-c3ccccc3)nc2c1)c1ccc2c(c1)OCCO2,i,i,i,i,?,9.2µM
CCC(=O)Nc1ccc(OCc2cc(C3Nc4ccccc4C(=O)N3Cc3ccccc3)ccc2OC)cc1 (centres undefined),nt,nt,nt,nt,i,?
N#Cc1ccc(OCC(=O)Nc2cccc(S(=O)(=O)NC3=NCCCCC3)c2)cc1,i,nt,i,i,i,i
COc1ccccc1OC(C)C(=O)N1CCC(c2nc3ccccc3s2)CC1 (centres undefined),nt,?,i,i,i,i
COc1ccc2cc(C(=O)/C=C/c3cc(OC)c(O)c(OC)c3)ccc2c1,i,i,?,nt,i,?
O=C(Nc1cccc(S(=O)(=O)c2cccc(NC(=O)C3CC3)c2)c1)C1CC1,i,i,i,i,i,8.2µM
COc1ccccc1/C=C/C(=O)N1CCN(S(=O)(=O)c2cc(C)ccc2C)CC1,i,nt,i,i,i,16µM
Cn1c(=O)n(C)c2cc(CNCc3ccccc3Cl)ccc21,nt,i,i,i,i,i
COCCN(Cc1ccccc1)C(=O)c1cc(-c2ccc(OC)c(OC)c2)nc2ccccc12,i,i,i,?,?,18µM
c1ccc(N=Nc2cn[nH]c2-c2ccco2)cc1,i,i,10µM,nt,i,i
Cc1cccn2c(=O)c3cc(C(=O)NCCCN4CCCC4=O)n(C)c3nc12,i,i,i,16µM,i,?
O=S(=O)(c1cccc(-c2cn3cc(Cl)ccc3n2)c1)N1CCOCC1,i,i,i,28µM,i,i
C=CCN1C(=O)C(CC(=O)Nc2ccc(OCCC)cc2)N(CCCN2CCN(Cc3ccccc3)CC2)C1=S (centres undefined),i,?,i,nt,?,18µM
O=C(CN1C(=O)COc2ccc(Cl)cc21)Nc1ccc(F)cc1,nt,i,i,i,i,i
CCn1c(SCC(=O)Nc2ccc(OCc3ccccc3)cc2)nnc1-c1ccco1,i,i,i,i,?,15µM
COc1cccc(CN(C)C(=O)c2cccc(S(=O)(=O)N3CCN(Cc4ccccc4)CC3)c2)c1OC,i,nt,i,i,i,10µM
NS(=O)(=O)c1ccc(N=Nc2c(-c3ccccc3)[nH]n(-c3nc(-c4ccccc4)cs3)c2=O)cc1,i,i,i,i,?,4.6µM
